Reference: PubChem BioAssay (NCI)
This is part of a sample that, as a whole, favours compounds with a hit. Of some 83,000 tested, about 20% had one in any assay.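 The endpoint reported here, percent growth, reads 100 for growth as untreated, 0 for no net growth and -100 for all cells dead.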 Values without a mark were called inactive. Calls of active or inactive are those of the source. How the source made its calls: active means growth percent below 10; inactive means the rest.

Columns and labels:
Assay in all cases: NCI-60 one-dose screen, 48 h (100 = growth as untreated, 0 = no growth, -100 = all killed)
Conditions in all cases: 10 µM unless noted
DU-145 prostate = test system: DU-145 prostate
K-562 leukemia = test system: K-562 leukemia
MALME-3M melanoma = test system: MALME-3M melanoma
MDA-MB-231 breast = test system: MDA-MB-231 breast
RXF 393 renal = test system: RXF 393 renal
SF-268 CNS = test system: SF-268 CNS
SF-295 CNS = test system: SF-295 CNS
SF-539 CNS = test system: SF-539 CNS
UACC-257 melanoma = test system: UACC-257 melanoma
M14 melanoma = test system: M14 melanoma
HCT-15 colon = test system: HCT-15 colon
HT29 colon = test system: HT29 colon
SNB-75 CNS = test system: SNB-75 CNS
SNB-19 CNS = test system: SNB-19 CNS
U251 CNS = test system: U251 CNS
PC-3 prostate = test system: PC-3 prostate
SK-MEL-5 melanoma = test system: SK-MEL-5 melanoma
UACC-62 melanoma = test system: UACC-62 melanoma
LOX IMVI melanoma = test system: LOX IMVI melanoma
SK-MEL-28 melanoma = test system: SK-MEL-28 melanoma

SMILES	growth (DU-145 prostate)	growth (K-562 leukemia)	growth (MALME-3M melanoma)	growth (MDA-MB-231 breast)	growth (RXF 393 renal)	growth (SF-268 CNS)	growth (SF-295 CNS)	growth (SF-539 CNS)	growth (UACC-257 melanoma)	growth (M14 melanoma)	growth (HCT-15 colon)	growth (HT29 colon)	growth (SNB-75 CNS)	growth (SNB-19 CNS) [%]	growth (U251 CNS)	growth (PC-3 prostate)	growth (SK-MEL-5 melanoma)	growth (UACC-62 melanoma)	growth (LOX IMVI melanoma)	growth (SK-MEL-28 melanoma)
CCOC(=O)c1c(NC(=O)c2cccc(C(F)(F)F)c2)sc2c3c(ccc12)OCN(C)C3	-16.8% (active)	-64.1% (active)	-53.9% (active)	-95.9% (active)	-91.4% (active)	-57.3% (active)	44.6%	-0.959% (active)	30.8%	-17% (active)	-70.9% (active)	-11.8% (active)	83.6%	49.6	-79.4% (active)	-42.5% (active)	68.6%	25.6%	-94.7% (active)	9.77% (active)
O=S(=O)(NCCCNc1nccc(-c2[nH]c(-c3ccccc3)nc2-c2ccc(F)c(O)c2)n1)c1cccc(F)c1	100%	49.3%	-2.58% (active)	79.3%	100%	103%	85.2%	103%	23.4%	29.3%	86%	99.4%	69.3%	110	99.4%	77.3%	46.5%	18.2%	70%	31.8%
Cc1ccc(/C=N/Nc2nc(Nc3ccccc3)nc(Nc3ccc(S(N)(=O)=O)cc3)n2)cc1	65.1%	56.8%	91.8%	73.4%	-2.59% (active)	87.1%	57.7%	44.7%	101%	72.8%	53.5%	54.8%	67.7%	77.6	62.6%	66.8%	76%	91.3%	54.9%	75.7%
Cn1c(SCC(=O)c2ccc(Br)cc2)nc2ccccc2c1=O	97.8%	85.2%	111%	94.9%	115%	97.5%	97.6%	97.3%	108%	96.6%	99.5%	101%	94.3%	100	103%	96.5%	92.5%	77.5%	95.9%	97.3%
CCOC(=O)c1c(N)c(C#N)cn1Cc1ccc(Cl)cc1Cl	93.5%	24.8%	85.6%	43.9%	63.1%	80.5%	80.2%	73.3%	92.7%	72.4%	48.8%	80.4%	47.3%	68.7	64.1%	71.5%	78%	59.8%	78.8%	92.6%
N#CC1=C2NCCCNc3oc(nc3C#N)Cc3ccccc3CC(=N1)O2	99%	12%	97.8%	97.6%	93.2%	101%	108%	99.2%	92.2%	86.4%	74.8%	102%	92%	93.2	96.1%	91.9%	99.1%	87.5%	8.01% (active)	102%
CC1CC(=O)C2=C(C1)Nc1ccc(Br)cc1CC2c1c[nH]c2ccc(Br)cc12 (stereo not given)	71.6%	21.6%	59.3%	68.8%	69%	67.8%	4.8% (active)	54.8%	67.9%	29%	27.1%	11.1%	-7.47% (active)	54.7	53.1%	31.3%	66.1%	42.1%	34.9%	57.2%
C=C(C)[C@@H]1CC[C@]2(C(=O)O)CC[C@]3(C)[C@H](CC[C@@H]4[C@@]5(C)C/C(=C/c6ccccn6)C(=O)C(C)(C)[C@@H]5CC[C@]43C)[C@@H]12	45.5%	29.3%	72.5%	61.7%	62.1%	51.5%	34%	46.8%	46.5%	59%	18.9%	40.8%	61.1%	50.3	27.9%	28.4%	31.8%	40.1%	34.6%	64%
COc1ccc(OC)c(NC(=O)CCCCCCNC(=O)C(O)(O)C(F)(F)F)c1	34.9%	19.4%	24.9%	61.6%	1.79% (active)	55%	20.6%	46%	41.2%	46.8%	59.4%	23.6%	56.1%	63.5	41.8%	51.4%	16.6%	13%	32.3%	35.6%
Clc1ccc2[nH]cc(-c3nn4cc(-c5cccnc5)nc4s3)c2c1	107%	94.7%	90.6%	71.7%	113%	107%	96.7%	95.6%	109%	99.2%	95.1%	98.7%	90.5%	100	93.8%	88.6%	96.2%	90.1%	123%	101%
COc1ccc(OC)c(CCn2cncc2-c2c[nH]c3ccc(Cl)cc23)c1	60.5%	15.8%	45.9%	62.6%	62.8%	50.5%	28.9%	71.6%	23%	48.4%	32.8%	10.1%	21.4%	60.4	47.1%	39.1%	-19.8% (active)	40.7%	47.3%	67.7%
NC(=O)c1c(NC(=O)c2ccc(C(F)(F)F)cc2)sc2c1CCC(=O)C2	59%	7.94% (active)	-22.4% (active)	-14.5% (active)	-5.39% (active)	13.2%	4.24% (active)	-74.3% (active)	-18% (active)	-22% (active)	-21.2% (active)	0.0943% (active)	-7.54% (active)	16.3	7.99% (active)	-6.96% (active)	-27.2% (active)	-24.9% (active)	-37.2% (active)	4.03% (active)
CC(=O)N1N=C(c2cc3ccccc3oc2=O)CC1c1cn(-c2ccccc2)nc1-c1ccc(C)cc1 (stereo not given)	103%	103%	92.3%	94.4%	98.8%	98.7%	100%	90.1%	99.4%	101%	103%	108%	90.7%	96	104%	93%	101%	95.2%	95.7%	106%
COc1cc(-c2nc(-c3ccccc3)[nH]c2-c2ccnc(NCCCNS(=O)(=O)c3cccc(F)c3)n2)ccc1F	87.1%	63.6%	95.6%	94.3%	92.2%	89.1%	102%	98.6%	115%	93.3%	72.7%	83.2%	112%	107	95.9%	62.9%	92%	99.8%	86.2%	100%
CC1(C)CC[C@]23CC[C@]4(C)[C@H](CC[C@@H]5[C@@]6(C)CC[C@H](NCO)C(C)(C)[C@@H]6CC[C@]54C)[C@H]2[C@H]1OC3	14.8%	4.93% (active)	93.5%	19.7%	56.3%	77%	59.6%	69%	103%	35.9%	-13.5% (active)	17.9%	86.5%	36.9	1.32% (active)	75%	97.7%	99.6%	-89.9% (active)	89.5%
